From PubChem BioAssay (Tox21) come the findings set out here.

Results filed as inconclusive are left out. Unmarked numbers belong to inactive results. Activity calls are given as the source filed them. Unless noted, calls follow the shape of the dose curve; as a rule, active = well fitted curve in the direction sought with a large enough effect in the repeat runs; inconclusive = weak or mixed curves; inactive = no such curve, though single readings can be large; an effect the other way counts as inactive or inconclusive.

Experiment [1] in a line: qHTS assay to identify small molecule antagonists of the thyroid receptor (TR) signaling pathway - cell viability counter screen (AID 743064). Also: nearly all actives have a fitted effect of over 50% in size. The method in brief: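 GH3.TRE-Luc rat pituitary cells dosed after 4 hr plating, co-stimulated with T3 at 1 nM final, incubated 23.5 h at 37 C. Viability measured in the same wells by CellTiter-Fluor fluorescence after 30 min further at 37 C.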

Experiment [2] can be described thus: qHTS assay to identify small molecule antagonists of the thyroid receptor (TR) signaling pathway (AID 743065). Also: nearly all actives have a fitted effect of over 55% in size. In short, it runs like this:
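GH3.TRE-Luc rat pituitary cells carrying two TR response elements driving luciferase were plated for 4 h, given compound plus 1 nM T3 (final), and incubated 23.5 h at 37 C. ONE-Glo luminescence measured reporter inhibition; CellTiter-Fluor fluorescence tracked cytotoxicity.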

Experiment [3] has as its system thyroid hormone receptor (rat, GH3 cells). As to the kind of experiment: qHTS assay to identify small molecule agonists of the thyroid receptor (TR) signaling pathway (AID 743066; calls by dose curve).
The target in experiment [4] is Estrogen receptor (Homo sapiens) (UniProt P03372). As to the kind of experiment: qHTS assay to identify small molecule antagonists of the estrogen receptor alpha (ER-alpha) signaling pathway (AID 743069; active = well fitted curve in the direction sought with a large enough effect in the signal ratio in the repeat runs, not every such curve was filed as active; the % refers to the signal ratio). In short, it runs like this: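 Estradiol-stimulated ER-alpha-UAS-bla HEK293 cells, 18 hr compound exposure at 37C. LiveBLAzer B/G substrate, 2 hr RT, fluorescence read.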

Experiment [5] in a line: qHTS assay to identify small molecule antagonists of the estrogen receptor alpha (ER-alpha) signaling pathway - cell viability counter screen (AID 743074; calls by dose curve;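 also: HEK293 cells carrying ER-alpha-UAS-bla reporter stimulated with 17beta-estradiol; nearly all actives have a fitted effect of over 45% in size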).
The target in experiment [6] is Estrogen receptor (Homo sapiens) (UniProt P03372). As to the kind of experiment: qHTS assay to identify small molecule agonists of the estrogen receptor alpha (ER-alpha) signaling pathway (AID 743075; calls by dose curve;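 also: HEK293 GripTite cells with ER-alpha and UAS-driven beta-lactamase reporter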).
For experiment [7] the target is unchanged. The experiment is described as follows: qHTS assay to identify small molecule agonists of the estrogen receptor alpha (ER-alpha) signaling pathway using the BG1 cell line (AID 743079). Also: nearly all actives have a fitted effect of over 20% in size. Also: potency is read from the fitted curve at half-maximal effect. As to conditions: BG1Luc4E2 cells, ERE-luciferase agonist, 22 h.
A short description of experiment [8]: qHTS assay to identify small molecule antagonists of the estrogen receptor alpha (ER-alpha) signaling pathway using the BG1 cell line (AID 743080; calls by dose curve;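 also: BG1 cells stimulated with 17beta-estradiol alongside compound; nearly all actives have a fitted effect of over 25% in size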). The method in brief:
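Readout is ONE-Glo luminescence, taken 30 min at room temperature after reagent addition, preceded by a CellTiter-Fluor viability read; BG1-Luc-4E2 cells had received compound and 17beta-estradiol for 21.5 h at 37 C.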

Experiment [9] in a line: qHTS assay to identify small molecule antagonists of the estrogen receptor alpha (ER-alpha) signaling pathway using the BG1 cell line - cell viability counter screen (AID 743081).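 Also: compound given together with 17beta-estradiol as the ER stimulus; nearly all actives have a fitted effect of over 45% in size.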
The target of experiment [10] is Aromatase (Homo sapiens) (UniProt P11511). As to the kind of experiment: qHTS assay to identify aromatase inhibitors (AID 743083). Also: nearly all actives have a fitted effect of over 55% in size.
% is scaled to controls: 0 for no effect and ±100 for the full control effect.

Aromatase (Homo sapiens), sequence (P11511 whole entry, looked up): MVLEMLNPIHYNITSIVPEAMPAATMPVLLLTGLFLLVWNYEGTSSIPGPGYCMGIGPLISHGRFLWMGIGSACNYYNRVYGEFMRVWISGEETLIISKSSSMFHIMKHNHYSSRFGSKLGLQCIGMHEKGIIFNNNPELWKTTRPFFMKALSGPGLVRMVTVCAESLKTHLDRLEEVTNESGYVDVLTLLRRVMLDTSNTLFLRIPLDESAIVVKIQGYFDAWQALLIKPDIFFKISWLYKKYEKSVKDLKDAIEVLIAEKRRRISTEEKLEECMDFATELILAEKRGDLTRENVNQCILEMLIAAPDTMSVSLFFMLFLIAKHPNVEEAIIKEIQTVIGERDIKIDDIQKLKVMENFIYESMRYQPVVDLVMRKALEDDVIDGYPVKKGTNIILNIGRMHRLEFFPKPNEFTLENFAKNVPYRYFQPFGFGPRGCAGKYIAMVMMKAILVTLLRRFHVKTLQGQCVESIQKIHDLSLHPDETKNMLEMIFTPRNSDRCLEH
Estrogen receptor (Homo sapiens), sequence (P03372 whole entry, looked up): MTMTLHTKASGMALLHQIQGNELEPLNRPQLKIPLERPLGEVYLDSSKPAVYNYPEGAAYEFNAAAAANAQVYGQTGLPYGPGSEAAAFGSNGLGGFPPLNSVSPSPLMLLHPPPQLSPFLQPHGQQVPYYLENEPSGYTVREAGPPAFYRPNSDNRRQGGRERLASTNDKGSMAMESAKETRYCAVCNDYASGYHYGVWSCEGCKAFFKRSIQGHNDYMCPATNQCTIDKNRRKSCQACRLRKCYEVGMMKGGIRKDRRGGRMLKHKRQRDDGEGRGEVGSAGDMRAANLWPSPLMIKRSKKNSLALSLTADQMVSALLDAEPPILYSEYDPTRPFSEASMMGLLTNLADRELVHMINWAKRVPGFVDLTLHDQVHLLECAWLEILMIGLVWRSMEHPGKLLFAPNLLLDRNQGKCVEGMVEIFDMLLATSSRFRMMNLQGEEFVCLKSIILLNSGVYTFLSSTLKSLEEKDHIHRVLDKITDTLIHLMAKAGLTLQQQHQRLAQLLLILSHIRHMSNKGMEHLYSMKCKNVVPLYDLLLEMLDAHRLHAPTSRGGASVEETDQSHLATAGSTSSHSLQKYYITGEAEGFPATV

Regarding `COc1cc2c(cc1OC)[C@@]13CCN4CC5=CCO[C@H]6CC(=O)N2[C@H]1[C@H]6[C@H]5C[C@H]43`, the Potency entry in [1], in [2], in experiment [3], in experiment [4], in [6] and in [8] was “inactive” in each case. Moreover, the Potency entry in experiment [9] and in experiment [10] was “inactive” each time. In [5], the molecule was classed as inactive. Further, in experiment [7] (at 70.3 µM (top of the series)), the activation was -4.94%.

Turning to `NC(=O)O`, the Potency result in experiment [1], in experiment [2], in experiment [3], in experiment [4], in experiment [6] and in experiment [8] was “inactive” in each case. The Potency result in experiment [9] and in experiment [10] was “inactive” throughout. Also, the result in experiment [5] was inactive. Also, the activation in experiment [7] (at 70.3 µM (top of the series)) is -5.63%.

As to `ClC(Cl)C(Cl)Cl`, the Potency entry in [1], in experiment [2], in experiment [3], in [4], in experiment [6] and in [8] was “inactive” each time. Further, the Potency entry in experiment [9] and in [10] was “inactive” throughout. The molecule was called inactive in [5]. In addition, the activation in experiment [7] (at 95 µM (top of the series)) is -0.198%.

For `CC(=O)CC(c1ccc(Cl)cc1)c1c(O)c2ccccc2oc1=O` (stereo not drawn), the Potency result in [1], in [2], in experiment [3], in experiment [4], in [6] and in [8] was “inactive” in each case. In addition, the Potency entry in [9] and in experiment [10] was “inactive” each time. In addition, in experiment [5], the result was inactive. Besides, in experiment [7] (at 95 µM (top of the series)), the activation is -6.05%.

With `CCC1(c2ccccc2)C(=O)NC(=O)NC1=O`, the Potency result in experiment [1], in [2], in [3], in experiment [4], in [6] and in [8] was “inactive” each time. Also, the Potency result in experiment [9] and in experiment [10] was “inactive” throughout. In addition, the result in experiment [5] was inactive. For the same molecule, the activation was -1.3% in experiment [7] (at 70.3 µM (top of the series)) and -10.3% in [7] (at 95 µM (top of the series)).

In the case of `N#Cc1ccncc1`, the Potency result in experiment [1], in [2], in experiment [3], in experiment [4], in experiment [6] and in [8] was “inactive” each time. Also, the Potency result in [9] and in experiment [10] was “inactive” in each case. The molecule was called inactive in experiment [5]. Besides, the activation in experiment [7] (at 95 µM (top of the series)) was 1.2%.

For the molecule `O=[N+]([O-])c1cccc2cccnc12`, the Potency entry in experiment [1], in experiment [2], in experiment [3], in experiment [4], in experiment [6] and in experiment [8] was “inactive” in each case. Moreover, the Potency result in experiment [9] and in experiment [10] was “inactive” in each case. In addition, the outcome in experiment [5] was inactive. For the same molecule, the activation in [7] (at 95 µM (top of the series)) was -10.4%.

In the case of `O=C(O)c1cccc(Cl)c1`, the Potency result in experiment [1], in experiment [2], in experiment [3], in experiment [4], in experiment [6] and in experiment [8] was “inactive” throughout. In addition, the Potency result in [9] and in experiment [10] was “inactive” throughout. Also, the call in experiment [5] was inactive. Besides, the activation in experiment [7] (at 70.3 µM (top of the series)) is 2.91%.

With `CC1CN1P(=O)(N1CC1C)N1CC1C` (stereo not drawn), the Potency result in experiment [1], in [2], in experiment [3], in experiment [4], in experiment [6] and in [8] was “inactive” in each case. For the same molecule, the Potency entry in experiment [9] and in experiment [10] was “inactive” throughout. Also, in experiment [5], the outcome was inactive. Further, the activation in [7] (at 70.3 µM (top of the series)) was -10.3%.

`CCC(C)n1c(=O)[nH]c(C)c(Br)c1=O` (stereo not drawn): the Potency entry in [1], in experiment [2], in [3], in experiment [4], in experiment [6] and in experiment [8] was “inactive” each time. For the same molecule, the Potency entry in experiment [9] and in [10] was “inactive” each time. Moreover, the call in experiment [5] was inactive. For the same molecule, the activation in [7] (at 70.3 µM (top of the series)) was 1.5%.

Consider `CCC(=O)c1ccccc1`, for which the Potency entry in experiment [1], in experiment [2], in experiment [3], in [4], in [6] and in experiment [8] was “inactive” each time. Besides, the Potency result in [9] and in [10] was “inactive” each time. Moreover, the molecule was classed as inactive in [5]. Also, the activation in experiment [7] (at 70.3 µM (top of the series)) is -1.07%.

Consider `CCOP(=O)(N=C1SCCS1)OCC`, for which the Potency entry in experiment [1], in [2], in [3], in [4], in experiment [6] and in experiment [8] was “inactive” each time. The Potency result in experiment [9] and in experiment [10] was “inactive” in each case. Moreover, the result in experiment [5] was inactive. Besides, the activation in [7] (at 70.3 µM (top of the series)) was -3.11%.

Take `c1cc2c(c(N3CCNCC3)c1)OCCO2`: the Potency entry in experiment [1], in [2], in [3], in [4], in [6] and in experiment [9] was “inactive” each time. Besides, the Potency entry in experiment [10] is “inactive”. Besides, in experiment [5], the molecule was classed as inactive. Further, the activation in [7] (at 70.3 µM (top of the series)) is 9.1%.

`C=CC1CC=CCC1` (stereo not drawn): the Potency result in experiment [1], in experiment [2], in experiment [3], in experiment [4], in experiment [6] and in experiment [8] was “inactive” throughout. For the same molecule, the Potency entry in experiment [9] and in [10] was “inactive” each time. Further, the call in experiment [5] was inactive. Further, the activation in experiment [7] (at 70.3 µM (top of the series)) is 11%.

Consider `CCCSC(=O)Cl`, for which the Potency result in [1], in [2], in experiment [3], in experiment [4], in [6] and in [9] was “inactive” throughout. In experiment [10], the Potency entry was “inactive”. The molecule was called inactive in [5]. In addition, in experiment [7] (at 95 µM (top of the series)), the activation was 3.93%.

With `OCCSCSCCO`, the Potency entry in [1], in [2], in experiment [3], in experiment [4], in experiment [6] and in experiment [8] was “inactive” each time. The Potency result in [9] and in experiment [10] was “inactive” each time. Besides, the result in experiment [5] was inactive. Moreover, in experiment [7] (at 70.3 µM (top of the series)), the activation is -2.71%.

In the case of `COP(=S)(OC)Oc1c(Cl)cc(C)cc1Cl`, the Potency result in [1], in experiment [2], in experiment [3], in [4], in experiment [6] and in experiment [8] was “inactive” each time. Besides, the Potency result in experiment [9] and in experiment [10] was “inactive” each time. In addition, the molecule was called inactive in [5]. Moreover, in experiment [7], the Potency is 30.6 µM (active).

Regarding `BrCCCCCCBr`, the Potency result in experiment [1], in experiment [2], in experiment [3], in experiment [4], in experiment [6] and in [9] was “inactive” throughout. In addition, the Potency entry in [10] is “inactive”. Further, in [5], the call was inactive. For the same molecule, the activation in experiment [7] (at 70.3 µM (top of the series)) is -3.68%.

Turning to `O=[N+]([O-])c1ccc(CBr)cc1`, the Potency entry in experiment [1], in experiment [2], in experiment [3], in [4], in [6] and in experiment [9] was “inactive” throughout. For the same molecule, in experiment [10], the Potency result was “inactive”. Also, in [5], the molecule was classed as inactive. The activation in [7] (at 95 µM (top of the series)) was 2.58%.

As to `Cc1ncsc1CCCl`, the Potency result in [1], in experiment [2], in experiment [3], in experiment [4], in experiment [6] and in [8] was “inactive” throughout. For the same molecule, the Potency entry in experiment [10] was “inactive”. Moreover, the result in [5] was inactive. Moreover, the activation in experiment [7] (at 70.3 µM (top of the series)) is 1.72%.

Consider `Nc1cnn(-c2ccccc2)c(=O)c1Cl`, for which the Potency entry in experiment [1], in [2], in experiment [3], in experiment [4], in experiment [6] and in [9] was “inactive” in each case. Also, in [10], the Potency entry is “inactive”. The molecule was classed as inactive in experiment [5]. Moreover, the activation in experiment [7] (at 70.3 µM (top of the series)) was 6.72%.

For the molecule `CCCCN(CCCCO)N=O`, the Potency result in experiment [1], in experiment [2], in experiment [3], in experiment [4], in experiment [6] and in experiment [9] was “inactive” in each case. In addition, the Potency entry in experiment [10] was “inactive”. Moreover, in experiment [5], the molecule was classed as inactive. The activation in experiment [7] (at 70.3 µM (top of the series)) is -3.24%.

Take `O=C1OC(c2ccc(O)c(S(=O)(=O)O)c2)(c2ccc(O)c(S(=O)(=O)O)c2)c2c(Br)c(Br)c(Br)c(Br)c21`: the Potency result in experiment [1], in experiment [2], in experiment [3], in [4], in [6] and in experiment [8] was “inactive” in each case. Moreover, the Potency entry in [10] was “inactive”. Moreover, the call in [5] was inactive. Besides, in [7] (at 70.3 µM (top of the series)), the activation is -0.304%.

As for `CC(C)CP(=S)(S)CC(C)C`, the Potency result in experiment [1], in experiment [2], in experiment [3], in experiment [4], in experiment [6] and in [8] was “inactive” throughout. Moreover, the Potency result in experiment [9] and in [10] was “inactive” each time. Besides, in [5], the molecule was called inactive. Also, the activation in experiment [7] (at 70.3 µM (top of the series)) is -12.9%.
